Sfp inh – Sfp phosphopantetheinyl transferase inhibition; Q9F4F7; Biochemical Sfp PPTase activity, qHTS; Potency, µM, for the others: largest response in the series, negative = inhibition, most hits filed as inhibitors; 3.5% of 310,000 active;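 also: the enzyme is Sfp with the accession as filed and its product quenches rhodamine fluorescence; 0% = enzyme reaction without inhibitor and -100% = no enzyme wells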
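Compounds were incubated with enzyme (final 15 nM) for 15 min at room temperature before substrate addition started the reaction. Fluorescence at 525 nm excitation, 598 nm emission was recorded immediately and after 30 minutes.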
HP1b chromo inh – inhibitors of HP1-beta chromodomain binding to methylated histone tails | AlphaScreen HP1-beta / biotin-H3K9me3 peptide binding | 0.56% of 390,000 active | Potency, µM (doses to about 114 µM), without a hit: top-dose activity change, negative = inhibition, usual class: inhibitors; also: nearly all actives have a fitted effect of over 70% in size
Target sequence (P83916 whole entry, looked up): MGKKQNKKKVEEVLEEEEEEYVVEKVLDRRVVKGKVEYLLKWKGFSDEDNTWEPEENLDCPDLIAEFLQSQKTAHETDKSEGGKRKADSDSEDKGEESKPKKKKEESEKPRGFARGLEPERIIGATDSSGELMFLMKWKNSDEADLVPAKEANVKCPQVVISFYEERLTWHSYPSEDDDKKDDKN
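AlphaScreen: HP1-beta (50 nM) preformed 30 min with biotin-H3(1-18)K9me3 peptide (50 nM) in PBS pH 7.4, 0.01% Tween-20. Compound added for 30 min at RT, then streptavidin donor/nickel chelate acceptor beads (10 ug/mL) for 30 min.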
JMJD2A Tudor inh – blocks the human JMJD2A Tudor domain; O75164; AlphaScreen JMJD2A-Tudor / H3K4me3 peptide binding; Potency, µM (top dose mostly 114 µM), without a hit: at the highest dose activity change, negative = inhibition, usual class: inhibitors; 4.4% of 390,000 active; also: % is scaled to controls: 0 for no effect and ±100 for the full control effect; nearly all actives have a fitted effect of over 50% in size
G9a inh – blocks human histone lysine methyltransferase G9a | G9a H3K9 monomethylation, AlphaScreen, 2 h | AID 504332 | Potency, µM (doses to about 102 µM), inactives show at the highest dose activity, negative = inhibition, actives largely listed as inhibitors | Q96KQ7 | 8.8% of 350,000 active; also: % is scaled to controls: 0 for no effect and ±100 for the full control effect; nearly all actives have a fitted effect of over 75% in size
Target sequence (Q96KQ7 913-1193 limits assumed): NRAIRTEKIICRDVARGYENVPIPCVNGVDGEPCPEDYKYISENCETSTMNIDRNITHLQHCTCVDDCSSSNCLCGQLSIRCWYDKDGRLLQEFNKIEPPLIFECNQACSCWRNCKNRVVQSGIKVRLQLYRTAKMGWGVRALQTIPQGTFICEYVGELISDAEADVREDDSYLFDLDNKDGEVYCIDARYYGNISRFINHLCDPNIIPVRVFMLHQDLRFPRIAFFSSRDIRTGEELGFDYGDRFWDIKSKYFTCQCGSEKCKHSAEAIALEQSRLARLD
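AlphaScreen read-out: biotin-H3K9 peptide (500 nM) methylation by 20 nM enzyme with 20 uM SAM, 2 h at room temperature after 15 min compound preincubation; anti-monomethyl H3K9 antibody plus donor/acceptor beads, 10 min dark.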
L3MBTL1 block – L3MBTL1 (human) inhibition | Q9Y468 | AlphaScreen L3MBTL1–H3K9me1 peptide binding | Potency, µM (doses to about 57.1 µM), for the others: top-dose activity, negative = inhibition, actives largely listed as inhibitors | 0.66% of 230,000 active | AID 485360; also: % is scaled to controls: 0 for no effect and ±100 for the full control effect; nearly all actives have a fitted effect of over 60% in size
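AlphaScreen proximity signal between nickel-chelate acceptor and streptavidin donor beads (final 10 ug/mL) reports binding of 50 nM L3MBTL1 to 75 nM biotin-H3 K9me1 peptide; complex incubated with compounds 30 min at room temperature; cefsulodin titration as control.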
BAZ2B inh – BAZ2B (human) inhibition; Q9UIF8; AlphaScreen BAZ2B-H3K14Ac peptide displacement; Potency, µM (titrated, usually from 114 µM), for the others: at the highest dose activity change, negative = inhibition, actives largely listed as inhibitors; 4.4% of 360,000 active; also: % is scaled to controls: 0 for no effect and ±100 for the full control effect; nearly all actives have a fitted effect of over 60% in size
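Inhibition is scored as reduced AlphaScreen emission. The BAZ2B/b-H3(5-23)K14Ac complex (50 nM each) in PBS pH 7.4, 0.01% Tween-20 meets compound (up to 110 uM) for 30 min at RT before bead addition.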
An asterisk follows results filed as active; ? = inconclusive; · = not tested or not shown; [ ] = dose if it differs, or a comment. An excerpt weighted towards active compounds, which were near 12% of everything screened. Calls follow the shape of the dose curve; as a rule, active = well fitted curve in the direction sought with a large enough effect; inconclusive = small, poorly fitted or top-dose-only effect, or another doubt; inactive = no such curve, though single readings can be large; an effect the other way counts as inactive or inconclusive. Potency is read from the fitted curve at half-maximal effect.

SMILES | Sfp inh | HP1b chromo inh | JMJD2A Tudor inh | G9a inh | L3MBTL1 block | BAZ2B inh
CS(=O)(=O)c1ccc(N)c(SSc2cc(S(C)(=O)=O)ccc2N)c1 | · | ? | 1.4µM* | ? | -21% | 35µM*
O=C1CC(Nc2ccc(N3CCOCC3)cc2)C(=O)N1c1ccccc1F (stereo unspecified) | 50µM* | -5% | ? | 8.9µM* | ? | 5%
O=C(CCC1N=C2c3ccccc3N=C(SCC(=O)Nc3ccc(F)cc3)N2C1=O)NCc1ccco1 (stereo unspecified) | · | 46% | -20% | 4%[59 µM] | · | 3%
COc1ccc(S(=O)(=O)Nc2cccc(-c3ccc(N4CCCCCC4)nn3)c2)cc1 | · | 14%[57 µM] | -12% | -20%[59 µM] | · | -13%
CCOc1ccc2[nH]c(=O)c(C(c3nnnn3Cc3ccco3)N3CCN(C)CC3)cc2c1 (stereo unspecified) | 13% | 32% | 2% | · | -25% | -38%
O=C(CNC(=O)C12CC3CC(CC(C3)C1)C2)N/N=C\c1ccccn1 | 14% | 0% | -11% | -6% | 9% | -17%
CCc1ccc(N/C(=N/c2nc(C)cc(C)n2)NC(C)=O)cc1 | -3% | 28% | -2% | 14% | · | 2%
COc1cc(C(=O)Nc2c(C(=O)O)[nH]c3ccccc23)cc(OC)c1OC | -5% | 23% | -14% | 16µM* | · | -11%
CCCCCCC(=O)N(O)C1CC(=O)N(Cc2ccccc2)C1=O (stereo unspecified) | 50µM* | 16% | ? | 2.5µM* | -4% | 2%
CCN1/C(=C/C=C2/SC(=Nc3cccc4ncccc34)N(C)C2=O)Sc2ccccc21 | · | 19% | -24% | · | · | ·
COc1c(C)cccc1C(=O)NC(=S)Nc1ccccc1N1CCCC1 | 9% | -3% | 50µM* | 32µM* | · | ?
CC1CCCN(Cc2c(O)ccc3c2O/C(=C\c2ccco2)C3=O)C1 (stereo unspecified) | 35µM* | -10% | ? | 3.5µM* | -24% | ?
Cc1onc(-c2ccccc2)c1C(=O)N1CCCCCC1 | 17% | 40% | -15% | 13% | · | 0%
O=C(Nc1ccc(F)cc1)c1nc[nH]c1C(=O)Nc1ccccc1[N+](=O)[O-] | -11% | 36% | -21% | -31% | -15% | -38%
Cc1cc(C)c2cc(C(c3nnnn3C3CCCC3)N3CCOCC3)c(=O)[nH]c2c1 (stereo unspecified) | 56µM* | 28% | 3% | -28%[59 µM] | 27% | 11%
CC1=NN(C(N)=S)C(=O)C1N=Nc1ccc(O)cc1 (stereo unspecified) | 14µM* | -27% | -8%[11.4 µM] | ? | -5% | -21%
Cc1ccc(C(c2nnnn2Cc2cccs2)N2CCN(C(=O)c3ccco3)CC2)cc1 (stereo unspecified) | -23% | 22% | ? | 40µM* | 0% | ?
CCOC(=O)C(=O)N/N=C(/c1ccccc1)c1ccc(OC)cc1 | 22% | 15% | -15% | 8% | -2% | -11%
COc1cccc2cc(-c3nc(-c4ccc(Cl)cc4)cs3)c(=O)oc12 | · | 32% | -8% | 0%[59 µM] | · | 0%
Cn1c(=O)c2cc3c(nc2n(C)c1=O)CC(c1ccccc1)CC3=O (stereo unspecified) | -1% | 3% | 56µM* | -1% | -17% | -34%
CN(c1ccc(F)cc1)S(=O)(=O)N1CCCC(C(=O)NCCc2ccccc2)C1 (stereo unspecified) | · | 29% | 3% | -22%[59 µM] | · | -7%
O=C(Nc1ccc(F)cc1)Nc1ccc(N2CCCC2)c(S(=O)(=O)Nc2ccccc2Cl)c1 | 20% | 6% | -33% | ? | -13% | -12%
N#Cc1ccccc1Cn1c(=O)n(-c2ccccc2)c(=O)c2c3c(sc21)CCC3 | · | 24% | -4% | -2%[59 µM] | · | -2%
Cc1cccc(N2CCN(C(=O)c3ccc4c(c3)c(C)c(C)n4C)CC2)c1C | · | ? | -2% | -4%[59 µM] | · | 0%
CCOc1cc(/C=N/Nc2cc(C)nc(-n3nc(C)cc3C)n2)ccc1O | 1% | 117% | ? | 45µM* | ? | ?
SMILES | Sfp inh | HP1b chromo inh | JMJD2A Tudor inh | G9a inh | L3MBTL1 block | BAZ2B inh
CC(=O)c1ccc(N2CCN(c3ncnc4c3c(-c3ccccc3)cn4-c3ccc(Cl)cc3)CC2)cc1 | · | -9% | -21% | -1%[59 µM] | · | ?
CC1CC(C)(C)NC(=S)N1CCCC(=O)N1CCN(c2ccccc2F)CC1 (stereo unspecified) | 9% | -2% | -22% | 0%[59 µM] | -3% | -17%
NS(=O)(=O)c1ccc(CCNCc2ccccc2OCc2ccc(F)cc2)cc1 | -12% | 0% | -8% | 16% | · | -13%
C(=N\n1c2ccccc2c2ccccc21)/c1ccccc1 | -13% | 44% | -4% | 19%[59 µM] | -11% | 23%
CC(C(=O)Nc1ccc2c(c1)OCO2)N1CCC(N2CCCCC2)CC1 (stereo unspecified) | · | -26% | 25µM* | ? | -9% | 50µM*
CC(NC(=O)Cn1c(-c2cccs2)cc2cc(F)ccc21)c1ccccc1 (stereo unspecified) | · | 31% | 6% | -4%[59 µM] | · | -1%
COc1cc(OC)c2c(c1C(CCN1CCCC1)c1ccc(N(C)C)cc1)OC(=O)CC2c1ccc(N(C)C)cc1 (stereo unspecified) | -16% | ? | 16µM* | · | · | ·
O=C(NCc1nc2ccccc2[nH]1)c1c(F)cccc1F | · | 18% | -4% | 8%[59 µM] | · | -11%
Cc1ccccc1N1C(=O)CC(Nc2ccc3c(c2)OCO3)C1=O (stereo unspecified) | ? | 3% | -28% | 40µM* | -9% | ?
CCCCn1c(N)c(N(CC(C)C)C(=O)C2CC(=O)N(Cc3ccccc3)C2)c(=O)[nH]c1=O (stereo unspecified) | · | 31% | -1% | 14µM* | -10% | 6%
O=C1C(=Cc2ccco2)CCC1=Cc1ccco1 | · | 3.5µM* | 3.2µM* | · | · | ·
CCOc1ccc(S(=O)(=O)NC2CCCCCC2)cc1 | 2% | 65% | -4% | -4% | 10% | -1%
CN1C2CCC1/C(=C\c1ccccc1F)C(=O)/C2=C/c1ccccc1F | 3% | -10% | -20% | 50µM* | 8% | -34%
COc1cc(C2Nc3cccc4cccc(c34)N2)cc(OC)c1O | 50µM* | ? | ? | 7.9µM* | 22µM* | ?
NS(=O)(=O)c1ccc(NC(=S)N2CCN(c3ccccc3Cl)CC2)cc1 | 25% | 21% | -3% | 10%[59 µM] | -7% | 3%
Cc1cc(S(=O)(=O)NCc2ccco2)c(C)cc1Cl | 1% | 33% | -15% | 45µM* | · | ?
CC1=NN(c2ccccc2)C(=O)/C1=C\c1cc(C)n(-c2ccccc2)c1C | 9% | ? | -27% | 3.5µM* | 0% | ?
COc1ccc2[nH]c(=O)c(CN(Cc3nnnn3Cc3ccccc3)CC3CCCO3)cc2c1 (stereo unspecified) | 89µM* | 16% | -10% | ? | -3% | 0%
O=C(CCCCCN1C(=O)c2ccccc2C1=O)Nc1ccc(C(=O)O)cc1 | 3% | 30% | -6% | 8% | · | -8%
CCOC(=O)CCc1c(C)nc(SCC(=O)O)c(C#N)c1C | 79µM* | 11% | 25µM* | 8.9µM* | 2% | 9%
CCN(CC)S(=O)(=O)c1cc([N+](=O)[O-])ccc1NNC(=O)Nc1ccccc1OC | 50µM* | 7% | ? | 28µM* | · | ?

Source: PubChem (National Center for Advancing Translational Sciences (NCATS))
